Experimental findings from PubChem BioAssay AID1851 (National Center for Advancing Translational Sciences (NCATS), 2009) are described below.

Molecules are shown by their SMILES. The whole screen tested about 16,000 compounds, of which about 5,700 (36%) were called active. Another 24% or so got no clear call; they are omitted. This is one part of the list. Unmarked numbers belong to inactive results. The call rests on the fitted dose curve; in most records, active means well fitted curve in the direction sought with a large enough effect; inconclusive means small, poorly fitted or top-dose-only effect, or effect the other way; inactive means no such curve, though single readings can be large or run the other way.
On the % scale 0 is the no-effect control and ±100 the full control effect.

Cytochrome P450 1A2 (Homo sapiens), sequence (P05177 whole entry, looked up): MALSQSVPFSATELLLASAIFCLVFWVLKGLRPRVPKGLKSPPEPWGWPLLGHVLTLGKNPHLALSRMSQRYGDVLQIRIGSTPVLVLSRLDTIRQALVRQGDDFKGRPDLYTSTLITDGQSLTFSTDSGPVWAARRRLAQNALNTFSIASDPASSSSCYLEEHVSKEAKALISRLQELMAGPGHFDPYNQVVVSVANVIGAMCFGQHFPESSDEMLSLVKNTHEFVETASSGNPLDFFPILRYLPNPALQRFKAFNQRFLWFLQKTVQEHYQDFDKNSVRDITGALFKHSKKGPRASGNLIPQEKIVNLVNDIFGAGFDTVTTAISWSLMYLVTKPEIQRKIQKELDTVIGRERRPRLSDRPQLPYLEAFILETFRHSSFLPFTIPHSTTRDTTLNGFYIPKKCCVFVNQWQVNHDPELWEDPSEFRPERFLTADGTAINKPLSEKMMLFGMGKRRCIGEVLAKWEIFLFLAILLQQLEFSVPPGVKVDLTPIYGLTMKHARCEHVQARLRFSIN

The assay addresses Cytochrome P450 1A2 (Homo sapiens) (UniProt P05177). The experiment in a line: Cytochrome panel assay with activity outcomes. The following applies: recombinant CYP, pro-luciferin dealkylation, luminescence, p450-cyp1a2; series mostly up to 57.1 µM; activity, negative = inhibition: at the top concentration.
Take `O=P(O)(COc1ccccc1)COc1ccccc1`: the “activity, negative = inhibition” value is -1.64%.
By AC50 is commonly meant the midpoint of the concentration-response curve, whichever way the signal moves. In the case of `Clc1ccccc1-c1nc(N2CCNCC2)c2ccccc2n1`, the AC50 is 2.51 µM (active).
Regarding `CCc1nnc(NC(=O)C2Cc3ccccc3CN2S(=O)(=O)c2ccc(C)cc2)s1` (configuration not stated), the “activity, negative = inhibition” value is -13.9%.
Consider `Cc1ccnc(N2C(=O)C3C4CC(C(Br)C4Br)C3C2=O)c1` (configuration not stated), for which the “activity, negative = inhibition” value is 8.01%.
With `O=C(Oc1ccc2c(c1)CN(Cc1ccccc1)CO2)c1ccccc1`, the “activity, negative = inhibition” value was -14.3% [at 2.29 µM].
The same measure, in the same setting: the value for `COc1ccc(N(C)C(=O)c2ccc3nc(-c4ccccc4)c(-c4ccccc4)nc3c2)cc1` was -19.6%.
Regarding `Cn1c(/C(C#N)=C(\O)c2ccc(S(=O)(=O)N3CCCCC3)cc2)nc2ccccc21`, the “activity, negative = inhibition” value is -8.63%.
In the case of `O=C(Nc1nnc(-c2ccc(Cl)cc2)o1)Nc1ccccc1Cl`, the AC50 is 1.58 µM (active).
In the case of `CN(C)c1ncnc2ccc(-c3cccnc3)cc12`, the concentration at half-maximal activity (AC50) was 0.2 µM (active).
Turning to `COc1ccc(OCc2nnc(SCC(=O)O)n2N)cc1`, the “activity, negative = inhibition” value was -20.8%.
As for `N#Cc1ccc(CN2CC[C@@]3(CCCN(C(=O)c4cc(C(F)(F)F)cc(C(F)(F)F)c4)C3)C2)cc1`, the concentration at half-maximal activity (AC50) was 25.1 µM (active).
Same read-out and setting: the value for `CC1(C)Cc2ccccc2C(N/N=C/c2cccc(F)c2)=N1` was 11.2 µM (active).
With `Cc1ccc(-c2cc(C(=O)NCc3ccco3)c3ccccc3n2)s1`, the concentration at half-maximal activity (AC50) was 6.31 µM (active).
For the molecule `C=CCSc1nc2ccccc2n1C(=O)/C=C/c1cc(OC)c(OC)c(OC)c1`, the AC50 was 7.08 µM (active).
Regarding `COc1cccc(Cn2c(=O)c(-c3ccc(Cl)cc3)nc3cnc(OC)nc32)c1`, the AC50 is 3.98 µM (active).
Same read-out and setting: under `FC(F)(F)c1cc(-c2ccco2)nc(NCCc2ccccc2)n1` stands 2.82 µM (active).
`COc1cccc(-c2cncnc2NCCc2c[nH]c3ccc(OC)cc23)c1`: the AC50 is 2 µM (active).
Regarding `CCOC(=O)C1CCCN(C(=O)c2sc3nc(-c4ccc(OC)cc4)cn3c2C)C1` (configuration not stated), the concentration at half-maximal activity (AC50) is 20 µM (active).
In the case of `O=c1cc(CSc2ccccc2)[nH]c(=S)[nH]1`, the “activity, negative = inhibition” value is -15.1%.
Regarding `CN(C)Cc1ccccc1-c1ccc2ncnc(NC3CCNCC3)c2c1`, the “activity, negative = inhibition” value was -9.16%.
For `O=C1CC(c2cccs2)c2cc3c(cc2N1)OCO3` (configuration not stated), the concentration at half-maximal activity (AC50) was 0.631 µM (active).
Turning to `COC(=O)C1(C)C=C2C(=C(c3ccccc3)C(=O)C2C)CN1` (configuration not stated), the AC50 was 15.8 µM (active).
With `COc1ccc(N2CCN(C(=S)Nc3cc(C)ccc3C)CC2)cc1`, the “activity, negative = inhibition” value is -5.94%.
Consider `CC(C)CO/N=C1/C[C@@H](O)[C@@H](O)[C@@H]2[C@@H]3C(=O)N(Cc4ccc5c(c4)OCO5)C(=O)[C@H]3CC[C@H]12`, for which the activity, negative = inhibition was 2.96% [at 11.4 µM].
On the same count and under the same terms, under `CC(C)=NO[C@@H](C)c1cn([C@@H]2COC[C@@H]2O)nn1` stands -6.31% [at 11.4 µM].
The same measure, in the same setting: the value for `C/C(CCC(=O)OC[C@@H]1O[C@H](C#Cc2ccccc2)C=C[C@@H]1Oc1ccc(C)cc1)=N/O[C@@H](C)CN1CCCCc2nc(C)c(C)cc21` was -3.03% [at 11.4 µM].
The same measure, in the same setting: under `COC(=O)C/C=C\[C@@H](C)[C@@H](/C=N\O[C@@H](C)CN1CCCCc2nc(C)c(C)cc21)NS(=O)(=O)c1ccc(C)cc1` stands -4.63% [at 11.4 µM].
